Assay results published in PubChem BioAssay AID1159580 (chemical genetic matrix, 2015).
The whole screen tested about 5,500 compounds, of which about 2,000 (36%) were called active. About 18% were inconclusive and are not listed. Rule as the data show it: active = normalized growth mostly below about 0.91 (no sharp cut-off); inconclusive = no clear call, values can overlap the other calls; inactive = mostly above about 0.92. This is one part of the list.

Assay: chemical genetic growth profiling, strain panel (AID 1159580);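 also: tested at 20 µM; growth read once vehicle control cultures reached saturation at 30 °C; 1 = growth at the plate median or of vehicle wells; lower values mean less growth of the strain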
Settings: growth OD
[1] = S. cerevisiae deletion strains, locus YGR078C, strain PAC10, stronger effect = lower value
[2] = S. cerevisiae deletion strains, locus YMR307W, strain GAS1, stronger effect = lower value
[3] = S. cerevisiae deletion strains, locus YNL128W, strain TEP1, stronger effect = lower value
[4] = S. cerevisiae deletion strains, locus YNL153C, strain GIM3, stronger effect = lower value
[5] = S. cerevisiae deletion strains, locus YNL322C, strain KRE1, stronger effect = lower value
[6] = S. cerevisiae deletion strains, locus YPL241C, strain CIN2, stronger effect = lower value

Measured: normalized growth

Clc1cccc(N2CCNCC2)c1
inactive: S. cerevisiae deletion strains, locus YAL040C, strain CLN3, stronger effect = lower value 0.974 | S. cerevisiae deletion strains, locus YCL061C, strain MRC1 (second series), stronger effect = lower value 0.983 | S. cerevisiae deletion strains, locus YER002W, strain NOP16, stronger effect = lower value 0.981 | [1] 0.996 | [2] 0.991 | [3] 0.981 | [4] 0.985 | S. cerevisiae deletion strains, locus YNL175C, strain NOP13, stronger effect = lower value 0.97 | S. cerevisiae deletion strains, locus YNL197C, strain WHI3, stronger effect = lower value 0.979 | S. cerevisiae deletion strains, locus YNL224C, strain SQS1, stronger effect = lower value 0.984 | [5] 0.996 | S. cerevisiae deletion strains, locus YOR083W, strain WHI5 (second series), stronger effect = lower value 0.962 | [6] 0.982

CCOC(=O)N=Nc1c(O)[nH]c2ccc(F)cc12
inactive: S. cerevisiae deletion strains, locus YAL013W, strain DEP1, stronger effect = lower value 1.01 | S. cerevisiae deletion strains, locus YBR229C, strain ROT2, stronger effect = lower value 1.01 | S. cerevisiae deletion strains, locus YDL101C, strain DUN1, stronger effect = lower value 1.01 | S. cerevisiae deletion strains, locus YDR150W, strain NUM1, stronger effect = lower value 1 | S. cerevisiae deletion strains, locus YEL061C, strain CIN8, stronger effect = lower value 1.02 | [1] 1 | S. cerevisiae deletion strains, locus YGR229C, strain SMI1, stronger effect = lower value 1 | S. cerevisiae deletion strains, locus YHR030C, strain SLT2, stronger effect = lower value 1.06 | S. cerevisiae deletion strains, locus YHR087W, strain rtc3, stronger effect = lower value 1.03 | S. cerevisiae deletion strains, locus YJR043C, strain POL32, stronger effect = lower value 1 | S. cerevisiae deletion strains, locus YJR075W, strain HOC1, stronger effect = lower value 1.02 | S. cerevisiae deletion strains, locus YKL190W, strain CNB1, stronger effect = lower value 1.01 | S. cerevisiae deletion strains, locus YLR039C, strain RIC1, stronger effect = lower value 1.02 | S. cerevisiae deletion strains, locus YLR058C, strain SHM2 (second series), stronger effect = lower value 0.997 | S. cerevisiae deletion strains, locus YLR085C, strain ARP6, stronger effect = lower value 1.01 | S. cerevisiae deletion strains, locus YLR262C, strain YPT6, stronger effect = lower value 1.01 | S. cerevisiae deletion strains, locus YML094W, strain GIM5, stronger effect = lower value 1.05 | S. cerevisiae deletion strains, locus YMR219W, strain ESC1, stronger effect = lower value 0.999 | S. cerevisiae deletion strains, locus YMR263W, strain SAP30, stronger effect = lower value 0.976 | [2] 0.933 | [3] 1.02 | [4] 1 | S. cerevisiae deletion strains, locus YNL298W, strain CLA4 (second series), stronger effect = lower value 0.998 | [5] 1.02 | S. cerevisiae deletion strains, locus YNR030W, strain Alg12, stronger effect = lower value 1.01 | S. cerevisiae deletion strains, locus YOL006C, strain TOP1, stronger effect = lower value 1.03 | S. cerevisiae deletion strains, locus YPL055C, strain LGE1, stronger effect = lower value 1.04 | [6] 0.889 | S. cerevisiae deletion strains, locus YPR135W, strain CTF4, stronger effect = lower value 1.08 | S. cerevisiae strains, strain wild type, stronger effect = lower value 1
